Where a name gives a salt, the structure may show the parent alone.
These molecules were tested on LASCPC-01 (assay: cell viability relative to DMSO control (fraction); higher = less growth inhibition (more viable cells)). Conditions: 2 µM; 72 h.
Protocol: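 High-throughput single-dose screen in the LASCPC-01 NEPC cell line in 384-well plates. Cells were treated with each compound at 2 µM for 72 h, and viability was read by CellTiter-Glo luminescence. Values are normalised to the DMSO control (compound/DMSO) from three replicates; only the 5-HT-related subset of the 7315-compound library is given.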
`Cc1[nH]c2ccc(O)cc2c1CCN` [2-Methyl-5-hydroxytryptamine maleate] gave a cell viability of 0.982.
